Reference: the supplement of paper PMC10646978
± gives the standard deviation.

Experiments:
Settings in all cases: modulator concentration 10 µM
[1] = system: RAW-Dual (murine macrophage reporter line); test: NF-kB reporter (SEAP) activity fold change vs agonist alone; higher = enhanced NF-kB activity
Outline: (§1)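 RAW-Dual murine macrophage reporter cells were seeded at 50 000 per well in 384-well plates and pre-incubated 1 hour at 37 °C with compound pin-transferred to 10 μM final. After 1 hour, a PRR agonist was added and cells incubated overnight. Supernatant NF-κB (SEAP, QUANTI-Blue, 620 nm absorbance) and IRF (Lucia luciferase, QUANTI-Luc, luminescence) signals were divided by the mean agonist-only control on the same plate to give fold change. Two replicate plates were averaged, with errors by propagation.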

[2] = system: RAW-Dual (murine macrophage reporter line); test: IRF reporter (Lucia luciferase) activity fold change vs agonist alone; higher = enhanced IRF activity
Outline: as §1

[3] = system: RAW-Dual (murine macrophage reporter line); test: viability score (confluency relative to resting cells, overnight) (fraction); higher = more viable, active = viable (0.7 or more)
Outline: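 Compound was added at a final 10 μM to RAW-Dual macrophages in 384-well plates and left overnight. Confluency was imaged with IncuCyte, and two masks were generated in IncuCyte software over all imaged wells. Each viability score is confluency relative to resting cells, and a compound met the cutoff only when both masks were above 70% of resting cells.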

[4] = agonist: CpG ODN 1826 0.5 ug/mL

Row | SMILES | NF-kB reporter [1, 4] | NF-kB reporter ([1]; agonist: LPS 0.1 ug/mL) | NF-kB reporter ([1]; agonist: MPLA […]) | IRF reporter ([2]; agonist: 3'3'-cGAMP 10 ug/mL) | IRF reporter ([2]; agonist: LPS 0.1 ug/mL) | IRF reporter ([2]; agonist: MPLA […]) | viability score [3]
1 | O=Cc1ccc(OCc2cccc([N+](=O)[O-])c2)c(Br)c1 | 0.777 ± 0.091 | 0.737 ± 0.057 | 1.09 ± 0.18 | 0.963 ± 0.045 | 1.4 ± 0.09 | 1.49 ± 0.12 | 1 (active)
2 | Cc1ccc(OCC(=O)NN=Cc2cc(Br)cc(Br)c2O)c([N+](=O)[O-])c1 | 0.928 ± 0.071 | 0.908 ± 0.11 | 1.08 ± 0.17 | 1.01 ± 0.073 | 1.33 ± 0.26 | 1.47 ± 0.33 | 1.02 (active)
3 | Cc1cc(/C=C/C#N)cc(C)c1Nc1ccnc(Nc2ccc(C#N)cc2)n1 | 0.602 ± 0.17 | 0.605 ± 0.044 | 1.3 ± 0.12 | 0.209 ± 0.014 | 0.662 ± 0.071 | 0.886 ± 0.13 | 0.985 (active)
4 | O=C(c1cc2cc(F)ccc2s1)N1CCc2ncncc2C1 | 1.05 ± 0.099 | 1.03 ± 0.083 | 0.898 ± 0.063 | 0.927 ± 0.064 | 1.23 ± 0.14 | 1.12 ± 0.3 | 1.01 (active)
5 | O=C(NCC#CCN1CCc2ccccc2C1)c1cccc(Br)c1 | 0.87 ± 0.043 | 1.12 ± 0.095 | 0.94 ± 0.057 | 1.01 ± 0.057 | 1.14 ± 0.069 | 1.26 ± 0.12 | 1.01 (active)
6 | CC(C)NCC(O)COc1cccc2[nH]ccc12 (stereo unspecified) [Prestw-90] | 1.59 ± 0.38 | 0.968 ± 0.068 | 1.13 ± 0.13 | 1.01 ± 0.046 | 1.17 ± 0.13 | 1.17 ± 0.11 | 0.985 (active)
7 | Cc1c(C(=O)OC(C)C)sc(NC(=O)C(C)(C)C)c1C(=O)OC(C)C | 0.823 ± 0.081 | 0.908 ± 0.044 | 1.09 ± 0.099 | 1 ± 0.06 | 1.56 ± 0.095 | 1.77 ± 0.16 | 0.985 (active)
8 | O=[N+]([O-])c1ccc(-n2cccc2C=NNc2nc(N3CCOCC3)nc(N3CCOCC3)n2)cc1 | 0.961 ± 0.42 | 1.09 ± 0.085 | 1.14 ± 0.13 | 0.691 ± 0.022 | 0.999 ± 0.1 | 1.25 ± 0.16 | 1 (active)
9 | O=C1c2ccc(-c3ccc4c(c3)C(=O)N(CCO)C4=O)cc2C(=O)N1CCO | 0.94 ± 0.078 | 1.03 ± 0.063 | 0.912 ± 0.1 | 0.934 ± 0.048 | 1.33 ± 0.09 | 1.24 ± 0.3 | 1 (active)
10 | CC#CCn1c(N2CCC[C@@H](N)C2)nc2c1c(=O)n(Cc1nc(C)c3ccccc3n1)c(=O)n2C | 1.05 ± 0.14 | 1.13 ± 0.22 | 1.02 ± 0.064 | 0.944 ± 0.035 | 1.34 ± 0.38 | 1.14 ± 0.16 | 1.01 (active)
11 | COC(=O)C1=CN(CC2CCCO2)C=C(C(=O)OC)C1c1ccc(OC)cc1 (stereo unspecified) | 1.1 ± 0.063 | 1.04 ± 0.079 | 1.09 ± 0.036 | 0.913 ± 0.037 | 0.993 ± 0.057 | 1.04 ± 0.1 | 0.993 (active)
12 | S=c1n(CN2CCOCC2)nc(-c2ccccc2Br)n1-c1ccccc1 | 1.08 ± 0.19 | 0.947 ± 0.099 | 0.951 ± 0.073 | 0.884 ± 0.031 | 1.21 ± 0.12 | 1.22 ± 0.17 | 1 (active)
13 | O=C(OCCN1CCOCC1)c1ccc(O)cc1O | 1.21 ± 0.12 | 1.06 ± 0.1 | 1.06 ± 0.056 | 1.05 ± 0.14 | 0.972 ± 0.044 | 0.856 ± 0.076 | 0.999 (active)
